Our source for the Potency values is PubChem BioAssay (Tox21).

Where “and” joins values, the source holds several entries; their conditions need not be identical. Equal values may be shown once. Results filed as inconclusive are left out. A call without a number means that no potency is given here. Calls of active or inactive are those of the source. Calls follow the shape of the full dose curve.
Potency is read from the fitted curve at half-maximal effect.

The experiment can be described thus: qHTS assay to identify small molecule agonists of the progesterone receptor (PR) signaling pathway - cell viability counter screen (AID 1346799). Also: nearly all actives have a fitted effect of over 45% in size. The following applies: PR-UAS-bla HEK293T viability, CellTiter-Glo luminescence, 16 h; series mostly up to 92.4 µM. The method in brief: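 Multiplexed viability read: CellTiter-Glo luminescence, 30 min RT, following LiveBLAzer FRET measurement on PR-UAS-bla HEK293T cells exposed to compounds 16 hr.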
In general terms: qHTS replaces the single test concentration by a dilution series.
On to `C=C[Si](OCCOC)(OCCOC)OCCOC`, for which the Potency entry was “inactive”.

`C=C[C@@]1(C)CC(=O)[C@]2(O)[C@@]3(C)[C@@H](O)CCC(C)(C)[C@@H]3[C@H](O)[C@H](OC(C)=O)[C@@]2(C)O1`: the Potency is 12.2 µM (active) and 16.8 µM (active).

On to `OC[C@@H](O)[C@@H](O[C@@H]1O[C@H](CO)[C@H](O)[C@H](O)[C@H]1O)[C@H](O)[C@@H](O)CO`, for which the Potency result was “inactive”.

Turning to `O=C(CCCN1CCC(O)(c2ccc(Cl)cc2)CC1)c1ccc(F)cc1`, the Potency entry was “inactive”.

Consider `CCOC(=O)C(C)Oc1ccc(Oc2cnc3cc(Cl)ccc3n2)cc1` (stereo unspecified), for which the Potency result was “inactive”.

For the compound `O=C(O)c1cc(=O)[nH]c(=O)[nH]1`, the Potency entry is “inactive”.

`COCCOCCOCCO`: the Potency result was “inactive”.

As to `CCCCCCCC/C=C\CCCCCCCC(=O)O`, the Potency result is “inactive”.

Take `[O-]/[N+](=N\O)c1ccccc1`: the Potency entry is “inactive”.

On to `Cc1cccc(Nc2ccccc2C(=O)O)c1C`, for which the Potency result is “inactive”.

Take `Oc1c(Cl)ccc(Cl)c1Cl`: the Potency result is “inactive”.
